Bioassay records deposited in PubChem BioAssay by National Center for Advancing Translational Sciences (NCATS).
Sampled rows, rich in hits. Any-hit rate of the full collection: about 8.2%.
MCF10A rerep: DNA re-replication induction in MCF 10a cells; MCF 10A DNA re-replication, Hoechst nuclear intensity, 48 h; Potency, µM (doses to about 46.1 µM), for inactives: top-dose activity, positive = re-replication, most hits filed as activators; 2.9% of 350,000 active; AID 624296; also: % of control where 0% means no effect; nearly all actives have a fitted effect of over 50% in size
SW480 rerep: induces DNA re-replication in SW480 colon adenocarcinoma cells; AID 624297; Potency, µM (doses to about 46.1 µM), inactives show top-dose re-replication activation, most hits filed as activators; 1.8% of 340,000 active; SW480 DNA re-replication, Hoechst DNA content imaging, 48 h; also: % of control where 0% means no effect; nearly all actives have a fitted effect of over 55% in size
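Hoechst fluorescence of nuclei (405 nm excitation, 500-530 nm emission) measured by plate-scanning imager after 48 hr compound exposure at 37 C; re-replication scored as increased number of nuclei with elevated intensity.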
ELG1 DNA repair: ELG1-dependent DNA repair inhibition. 2.3% of 330,000 active. HEK293T ELG1-luciferase reporter, luminescence, 16 h; DNA damage induced by 5-fluorouridine. AID 504467. Potency, µM (top dose mostly 46.1 µM), for the others: at the top dose activity change, negative = inhibition, hits mostly inhibitors; also: % is scaled to controls: 0 for no effect and ±100 for the full control effect; nearly all actives have a fitted effect of over 55% in size
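In this reporter screen, reduction of luminescence relative to DMSO vehicle indicated activity. Compounds and 5-fluorouridine were added together to 2,000 cells per well, incubated for 16 hr at 37 °C, then developed with ONE-Glo.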
KB-3-1 cytotox: KB-3-1 parental cell cytotoxicity. KB-3-1 viability, CellTiter-Glo ATP luminescence, 72 h. 1.4% of 400,000 active. Potency, µM (top dose mostly 46.1 µM), most hits filed as cytotoxic; also: % is scaled to controls: 0 for no effect and ±100 for the full control effect; nearly all actives have a fitted effect of over 60% in size
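Cytotoxicity in the drug-sensitive parental line KB-3-1 was scored as loss of CellTiter-Glo luminescence following 72 h incubation with compound. Values come from curve fitting of normalized concentration-response data.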
KB-V1 cytotox: kills drug-selected multidrug resistant KB-V1 cells; Potency, µM (top dose mostly 46.1 µM), hits mostly cytotoxic; 3.4% of 400,000 active; KB-V1 MDR cells viability, CellTiter-Glo, 72 h; also: % is scaled to controls: 0 for no effect and ±100 for the full control effect; nearly all actives have a fitted effect of over 60% in size
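Following 72 h at 37 degrees C with compound, KB-V1 cell viability was read by CellTiter-Glo luminescence, medium being phenol-red-free DMEM plus 10% FBS; concentration-response parameters came from normalized, curve-fitted qHTS data.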
* hit, by the source's call; i = inactive; ? = inconclusive; . = no result shown; [ ] = another dose, or the depositor's remark. Calls follow the shape of the dose curve; as a rule, active = well fitted curve in the direction sought with a large enough effect; inconclusive = small, poorly fitted or top-dose-only effect, or another doubt; inactive = no such curve, though single readings can be large; an effect the other way counts as inactive or inconclusive. Potency is read from the fitted curve at half-maximal effect.

SMILES	MCF10A rerep	SW480 rerep	ELG1 DNA repair	KB-3-1 cytotox	KB-V1 cytotox
CCOc1ccc(CC(=O)N2CCc3cc(OC)c(OC)cc3C2COc2ccc3c(C)cc(=O)oc3c2)cc1 (centres undefined)	.	.	.	i	i
O=C1CC(O)(C(F)F)Oc2ccc3ccccc3c21 (centres undefined)	-7%	-3%	16µM*	i	i
O=C(NC1CCN(Cc2ccccc2)CC1)C12CC3CC(CC(C3)C1)C2	7%	0%	-19%	i	26µM*
COc1ccc(C2=NOC(C(=O)NCc3ccc(F)cc3)C2)cc1 (centres undefined)	?	4%	14%	7.3µM*	15µM*
CCOc1ccc(-n2c(=S)sc3c(=O)[nH]c(SCC(=O)C(C)(C)C)nc32)cc1	?	5%	15µM*	i	i
CC1=NNC(=O)/C1=C\c1cn(-c2ccccc2)nc1-c1cccs1	2.6µM*	4.1µM*	?	i	i
CCCOc1ccccc1C1CC(=O)NC2=C1C(=O)CCC2 (centres undefined)	10µM*	12µM*	-11%	4.6µM*	?
NC(=S)n1[nH]c(-c2ccc([N+](=O)[O-])cc2)c(N=Nc2ccc(Cl)cc2)c1=O	-8%	17%	2.9µM*	18µM*	i
Cc1ccc2c(c1)c1c(c(=O)n(-c3ccccc3C)c(=O)n1CC(=O)NCc1ccccc1)n2C	.	.	.	i	i
CC(=O)c1cccc(NC(=O)c2ccc(Cl)c(S(=O)(=O)N3CCOCC3)c2)c1	.	.	.	i	i
CCc1nnc(NC(=O)COc2ccc3ccccc3c2)s1	0%	8%	-2%	i	i
O=C(Nc1ccccc1N1CCOCC1)c1ccccc1NS(=O)(=O)c1ccc(F)c(F)c1	?	9%[9.22 µM]	21µM*	?	?
O=C1c2ccccc2C(=O)N1CCc1csc(NNc2nc(CCN3C(=O)c4ccccc4C3=O)cs2)n1	-1%	-11%	-15%	i	i
Cc1nn(C)c(C)c1S(=O)(=O)N1CCCC(C(=O)N2CCN(c3ccc(Cl)cc3)CC2)C1 (centres undefined)	0%	-5%	?	18µM*	i
COc1ccc(CNC(=O)C2CC(c3ccc(OC)cc3)=NO2)cc1 (centres undefined)	6.5µM*	4%	1%	i	i
Cc1ccc(N(Cc2cc(=O)[nH]c3ccccc23)C(=O)CCl)c(C)c1	?	23µM*	?	18µM*	?
CN(C)CCC(C(=O)c1ccccc1)c1cccnc1 (centres undefined)	-3%	0%	.	i	i
CC1CC(C)CN(C(CCc2ccccc2)C(=O)NC2CCCCC2)C1 (centres undefined)	.	.	.	i	i
Cc1ccccc1-n1c(SCC(=O)Nc2c(C)cccc2C)nc(O)cc1=O	1%	0%	-3%	i	i
COc1ccc(NC(=O)C2CCC(N3C(=O)C4C5C=CC(C5)C4C3=O)CC2)cc1 (centres undefined)	-3%	1%	?	i	i
CCOC(=O)c1nn(-c2ccc(Br)cc2)cc1C(=O)c1cccc2ccccc12	?	?	?	?	12µM*
Cc1ccc(-c2nnc(Nc3ccc4c(c3)OCO4)c3ccccc23)cc1S(=O)(=O)NC(C)C	?	7%	15µM*	?	i
O=C(CC[C@H]1O[C@@H](n2ccc(=O)[nH]c2=O)[C@H](O)[C@@H]1O)N[C@H](Cc1ccccc1)C(=O)NCC1CCCCC1	.	.	.	i	i
OCCN1CCN(c2nc(-c3ccccc3)c3cc(Br)ccc3n2)CC1	18µM*	21µM*	?	i	i
CCCCn1nnnc1C(c1cc2ccccc2o1)N1CCN(CC(=O)NC(C)C)CC1 (centres undefined)	.	.	.	i	i
SMILES	MCF10A rerep	SW480 rerep	ELG1 DNA repair	KB-3-1 cytotox	KB-V1 cytotox
COc1cccc(CN2C(=O)[C@H]3Cc4c([nH]c5ccccc45)C(C)(C)N3C2=O)c1	?	0%	.	i	16µM*
CCSc1nnc(NC(=O)c2nc(-c3ccccc3)n(-c3ccccc3)n2)s1	10µM*	-9%	-23%	i	?
O=C(NC1CCOCC1)C1CCC(=O)N(Cc2ccc(Cl)cc2)C1 (centres undefined)	9%	9.2µM*	13%	?	i
COc1ccc(C(C(=O)NCc2ccccc2)N(C(=O)c2snc(C(N)=O)c2N)c2ccccc2OC)cc1 (centres undefined)	2%	?	18µM*	?	i
CCC(=O)c1cn(CC(=O)Nc2cccc(C)c2)c2ccccc12	15%	62%	?	i	i
COc1cccc(NC(=O)C2(C)CCN2Cc2ccc(OC(C)C)cc2)c1 (centres undefined)	.	.	.	i	?
O=C(COC(=O)/C(=C/c1cccs1)c1cccs1)NC(c1ccccc1)c1ccccc1	1%	3%	-4%	i	8.2µM*
COCCNC(=O)C(=O)N/N=C/c1cccs1	-4%	4%	-1%	i	?
O=C(N/N=C\c1ccc([N+](=O)[O-])s1)c1cncc(Br)c1	7.3µM*	5.8µM*	?	5.8µM*	i
COc1ccc(-c2nc(CN3CCN(c4cc(C)nc(C)c4)CC3)c(C)o2)c2ccccc12	16µM*	?	13%	?	i
CCOc1ccc(NS(=O)(=O)c2ccc(OCC(=O)N3CCCC3)cc2)cc1	1%	1%	4%	i	i
COc1ccc(NC(=O)Cn2c(=O)n(Cc3ccc4c(c3)OCO4)c(=O)c3ccc(C(=O)NC4CCCCC4)cc32)cc1	.	.	.	i	?
c1ccc2nc(-c3cc4ccccc4s3)ccc2c1	.	.	.	i	i
N#CCSc1nc(-c2ccccc2)c2cc(Cl)ccc2n1	7%	3%	?	i	i
CCN(CC(=O)Nc1ccc(OC)cc1)C(=O)Cc1ccsc1	-4%	-4%	19%	.	.
COc1ccc2nc(SC(C(=O)c3ccccc3)c3ccccc3)nc(C)c2c1 (centres undefined)	15%	4%	17%	i	i
CCOC(=O)c1cnc2c(c(C)nn2C)c1Oc1ccc(Cl)cc1	16%	2%	?	?	3.3µM*
CCOC(=O)C(Nc1ccc2ccccc2c1)C(=O)OCC	4.6µM*	13µM*	?	i	i
COc1ccc(Cl)cc1N1C(=NC(=O)C2CCCO2)SC2CS(=O)(=O)CC21 (centres undefined)	-2%	?	1%	i	i
CC1(C(=O)O)CCCN1C(=O)c1cccc(F)c1 (centres undefined)	.	.	.	i	i
CC(C)CSc1nc2ccccc2[nH]1	0.58µM*	?	?	i	?
